Drawing on PubChem BioAssay (NCI), this text covers growth for 39 compounds.

Compounds without any hit were thinned out: in the full panel of roughly 83,000, 20% have a hit.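 Method: cells in 96-well plates; compound added at one concentration; 48 h incubation; percent growth measured; values under 10 scored active.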 A number with no mark means an inactive call. Active and inactive are the calls of the source.

The first assay has as its system NCI-H522 lung. Put plainly: NCI-60 one-dose screen, 48 h (100 = growth as untreated, 0 = no growth, -100 = all killed). The note with it: 10 µM unless noted.
For the compound `CCOC(=O)c1ccc(N(CCC(=O)O)C(C)=O)cc1`, the growth was 95%.

Consider `Nc1c(C(=O)Nc2cccc(Cl)c2)sc2ncc(Br)cc12`, for which the growth was 65.2%.

`CSC(=S)N/N=C(\C)c1ccccn1`: the growth is -3.86% (active).

`CC(=O)O[C@H]1[C@H](CC#CC#CC[C@@H]2C[C@]3(C)[C@H]4CC=C5[C@H]6[C@@H](C)[C@H](C)CC[C@]6(C(=O)NCCCCCCCCN)CC[C@@]5(C)[C@]4(C)CC[C@H]3C(C)(C)[C@H]2OC(C)=O)C[C@]2(C)[C@H]3CC=C4[C@H]5[C@@H](C)[C@H](C)CC[C@]5(C(=O)NCCCCCCCCN)CC[C@@]4(C)[C@]3(C)CC[C@H]2C1(C)C`: the growth is 106%.

As to `CC(C)COC(=O)NC(C)(C)C`, the growth was 71.5%.

Consider `CCC(=O)NC(O)C(Cl)(Cl)C(C)Cl` (stereo not drawn), for which the growth is 102%.

For `C#CCNC(=S)N/N=C(\C)c1ccccn1`, the growth is 43.9%.

In the case of `COc1ccc(-c2nnc(SCC(=O)Nc3ccc(C(=O)/C=C/c4ccc(Cl)cc4)cc3)n2-c2ccccc2)cc1`, the growth was 84%.

Consider `CC1CCN(Cc2ccc(NC(=O)c3cc4ccc5cccnc5c4[nH]3)cc2)CC1`, for which the growth is 23%.

For the compound `CC(C)N1CCN(c2ccncc2S(=O)(=O)N2CCN(C)CC2)CC1`, the growth was 92.7%.

As to `O=C(/C=C/c1ccccc1)n1c(-c2ccccc2)nc2ccccc21`, the growth was 102%.

For the compound `COC1CC(N)C2OC(c3ccccc3)OCC2O1` (stereo not drawn), the growth is 98.7%.

Turning to `COc1cccc(NC(=O)[C@H](C(C)C)n2c(=O)[nH]c3ccccc3c2=O)c1`, the growth is 99.1%.

As for `COc1ccc(-c2cnc3ccnn3c2-c2cc(OC)c(OC)c(OC)c2)cc1`, the growth is 10.1%.

On to `COc1cc2cc(C(=O)Nc3ccccc3)c(N)nc2cc1OC`, for which the growth was -65.3% (active).

For the compound `O=C(C=P(c1ccccc1)(c1ccccc1)c1ccccc1)CCl`, the growth was -77.7% (active).

As to `CCCCCCCCCCCCCCCCS(=O)(=O)Nc1cc(C(=O)NN)cc(C(=O)NN)c1`, the growth was 78.4%.

As to `COS(=O)(=O)CCN(CCOS(C)(=O)=O)S(C)(=O)=O`, the growth is 78.2%.

As to `CCn1c(CN2CCN(Cc3ccccc3)CC2)nc2cc(NC(=O)c3cccs3)ccc21`, the growth was -64.4% (active).

For `CC(=O)c1ccc(-n2c(-c3cc(-c4ccsc4)n[nH]3)n[nH]c2=S)cc1`, the growth was 82.6%.

As to `CCN(CC)Cc1cc(Nc2ccnc3cc(Cl)ccc23)cc(-c2ccc(Cl)cc2)c1O`, the growth was 35.3%.

`O=C(NCC(c1ccsc1)N1CCCCCC1)c1ccc(C(F)(F)F)cc1` (stereo not drawn): the growth was 92.8%.

On to `COc1cc(NC(C)CCCN)c2ncccc2c1Oc1ccc(Cl)cc1` (stereo not drawn), for which the growth was 87.9%.

Turning to `O=C(c1ccccc1)N(CCCCl)C(=O)N(CCCCl)C(=O)c1ccccc1`, the growth was 88.1%.

For the compound `COc1ccc(C2=CC(c3ccc(OC)cc3Br)N3C=CSC3=N2)cc1` (stereo not drawn), the growth was 67.9%.

For `CC(=O)c1nn(-c2ccccc2)/c(=N\N=C\c2coc3ccc(F)cc3c2=O)s1`, the growth was 101%.

For `O=C(c1ccc(C(F)(F)F)c(Cl)c1)N(Cc1ccc(Cl)cc1)c1ccc(-c2cc(C(F)(F)F)[nH]n2)c(O)c1`, the growth is -1.27% (active).

Take `C/C(=N\OC(=O)Nc1cccc(Cl)c1)c1ccccc1`: the growth was 91.9%.

For the compound `C/C(=C\C(=N\N=C(N)N)c1ccc(Cl)cc1)c1ccc(Cl)cc1`, the growth was -88.4% (active).

For `O=C(NO)c1ccc(NCc2csc3ccccc23)cc1`, the growth is 33.1%.

Turning to `C#CC[C@@H]1C[C@]2(C)[C@H]3CC=C4[C@H]5CC(C)(C)CC[C@]5(C(=O)NCCCCN)CC[C@@]4(C)[C@]3(C)CC[C@H]2C(C)(C)[C@H]1OC(C)=O`, the growth is 70.1%.

On to `Oc1ccc(Cl)cc1-c1cc(-c2ccccc2Cl)[nH]n1`, for which the growth was 27.4%.

For `CC1C2CCC(C2)C1COCCOCCO` (stereo not drawn), the growth is 96%.

With `O=C1C(Cl)=C(N/N=c2/[nH][nH]/c(=N/NC3=C(Cl)C(=O)c4ccccc4C3=O)c3ccccc23)C(=O)c2ccccc21`, the growth was 30.1%.

Consider `COc1ccc(/C=c2\c(=O)n(-c3ccccc3)c3nn4c(n23)=NNC42CCCCC2)cc1`, for which the growth is 90.3%.

Turning to `CCNC(=S)N(Cc1ccccc1)Cc1ccccc1`, the growth was 88.1%.

Take `N#CC1=C(N)Oc2nc[nH]c(=O)c2C1c1cccs1` (stereo not drawn): the growth is 97.6%.

On to `CCN(C(=O)Nc1cccc2ccccc12)c1ccccc1`, for which the growth was 100%.

Turning to `COc1ccc(-c2nc(-c3cc(OC)cc(OC)c3)[nH]c2-c2ccc(OC)cc2)cc1`, the growth is 20.9%.

The next assay deals with A549/ATCC NSCLC. Described as above. The note with it: 10 µM unless noted.
`CCOC(=O)c1ccc(N(CCC(=O)O)C(C)=O)cc1`: the growth is 104%.

Take `Nc1c(C(=O)Nc2cccc(Cl)c2)sc2ncc(Br)cc12`: the growth was 34.6%.

As for `CSC(=S)N/N=C(\C)c1ccccn1`, the growth is 10.3%.

Regarding `CC(=O)O[C@H]1[C@H](CC#CC#CC[C@@H]2C[C@]3(C)[C@H]4CC=C5[C@H]6[C@@H](C)[C@H](C)CC[C@]6(C(=O)NCCCCCCCCN)CC[C@@]5(C)[C@]4(C)CC[C@H]3C(C)(C)[C@H]2OC(C)=O)C[C@]2(C)[C@H]3CC=C4[C@H]5[C@@H](C)[C@H](C)CC[C@]5(C(=O)NCCCCCCCCN)CC[C@@]4(C)[C@]3(C)CC[C@H]2C1(C)C`, the growth was 102%.

Take `CC(C)COC(=O)NC(C)(C)C`: the growth is 101%.

Turning to `CCC(=O)NC(O)C(Cl)(Cl)C(C)Cl` (stereo not drawn), the growth was 97.5%.

As for `C#CCNC(=S)N/N=C(\C)c1ccccn1`, the growth was 23.9%.

Turning to `COc1ccc(-c2nnc(SCC(=O)Nc3ccc(C(=O)/C=C/c4ccc(Cl)cc4)cc3)n2-c2ccccc2)cc1`, the growth was 88.5%.

On to `CC1CCN(Cc2ccc(NC(=O)c3cc4ccc5cccnc5c4[nH]3)cc2)CC1`, for which the growth is 25.7%.

Take `CC(C)N1CCN(c2ccncc2S(=O)(=O)N2CCN(C)CC2)CC1`: the growth was 101%.

As to `O=C(/C=C/c1ccccc1)n1c(-c2ccccc2)nc2ccccc21`, the growth was 101%.

With `COC1CC(N)C2OC(c3ccccc3)OCC2O1` (stereo not drawn), the growth is 97.9%.

`COc1cccc(NC(=O)[C@H](C(C)C)n2c(=O)[nH]c3ccccc3c2=O)c1`: the growth was 97.9%.

Regarding `COc1ccc(-c2cnc3ccnn3c2-c2cc(OC)c(OC)c(OC)c2)cc1`, the growth is 46.8%.

With `COc1cc2cc(C(=O)Nc3ccccc3)c(N)nc2cc1OC`, the growth was 15.3%.

Take `O=C(C=P(c1ccccc1)(c1ccccc1)c1ccccc1)CCl`: the growth was 23.1%.

On to `CCCCCCCCCCCCCCCCS(=O)(=O)Nc1cc(C(=O)NN)cc(C(=O)NN)c1`, for which the growth is 91.8%.

With `COS(=O)(=O)CCN(CCOS(C)(=O)=O)S(C)(=O)=O`, the growth is 90.1%.

Consider `CCn1c(CN2CCN(Cc3ccccc3)CC2)nc2cc(NC(=O)c3cccs3)ccc21`, for which the growth is -72.9% (active).

As to `CC(=O)c1ccc(-n2c(-c3cc(-c4ccsc4)n[nH]3)n[nH]c2=S)cc1`, the growth was 98.3%.

For the compound `CCN(CC)Cc1cc(Nc2ccnc3cc(Cl)ccc23)cc(-c2ccc(Cl)cc2)c1O`, the growth was 20.7%.

Take `O=C(NCC(c1ccsc1)N1CCCCCC1)c1ccc(C(F)(F)F)cc1` (stereo not drawn): the growth is 96.5%.

Turning to `COc1cc(NC(C)CCCN)c2ncccc2c1Oc1ccc(Cl)cc1` (stereo not drawn), the growth was 87.9%.

On to `O=C(c1ccccc1)N(CCCCl)C(=O)N(CCCCl)C(=O)c1ccccc1`, for which the growth is 87.7%.

For the compound `COc1ccc(C2=CC(c3ccc(OC)cc3Br)N3C=CSC3=N2)cc1` (stereo not drawn), the growth was 41.8%.

With `CC(=O)c1nn(-c2ccccc2)/c(=N\N=C\c2coc3ccc(F)cc3c2=O)s1`, the growth was 109%.

For `O=C(c1ccc(C(F)(F)F)c(Cl)c1)N(Cc1ccc(Cl)cc1)c1ccc(-c2cc(C(F)(F)F)[nH]n2)c(O)c1`, the growth is 12.8%.

`C/C(=N\OC(=O)Nc1cccc(Cl)c1)c1ccccc1`: the growth is 89.2%.

In the case of `C/C(=C\C(=N\N=C(N)N)c1ccc(Cl)cc1)c1ccc(Cl)cc1`, the growth was -81.3% (active).

Regarding `O=C(NO)c1ccc(NCc2csc3ccccc23)cc1`, the growth was 70.3%.

With `C#CC[C@@H]1C[C@]2(C)[C@H]3CC=C4[C@H]5CC(C)(C)CC[C@]5(C(=O)NCCCCN)CC[C@@]4(C)[C@]3(C)CC[C@H]2C(C)(C)[C@H]1OC(C)=O`, the growth was 27.8%.

As to `Oc1ccc(Cl)cc1-c1cc(-c2ccccc2Cl)[nH]n1`, the growth was 53.1%.

For the compound `CC1C2CCC(C2)C1COCCOCCO` (stereo not drawn), the growth was 92%.

With `O=C1C(Cl)=C(N/N=c2/[nH][nH]/c(=N/NC3=C(Cl)C(=O)c4ccccc4C3=O)c3ccccc23)C(=O)c2ccccc21`, the growth was 94.6%.

Consider `COc1ccc(/C=c2\c(=O)n(-c3ccccc3)c3nn4c(n23)=NNC42CCCCC2)cc1`, for which the growth is 104%.

Consider `CCNC(=S)N(Cc1ccccc1)Cc1ccccc1`, for which the growth was 98.4%.

In the case of `N#CC1=C(N)Oc2nc[nH]c(=O)c2C1c1cccs1` (stereo not drawn), the growth is 95.7%.

Consider `CCN(C(=O)Nc1cccc2ccccc12)c1ccccc1`, for which the growth is 98.7%.

On to `COc1ccc(-c2nc(-c3cc(OC)cc(OC)c3)[nH]c2-c2ccc(OC)cc2)cc1`, for which the growth is 46.7%.
